Screens (PubChem)
A selection: hits, their analogues and other compounds. The true share with any hit is near 11%.
Gal4-VP16 FLuc: counter-screen for ROR gamma inhibitors: Gal4-VP16 reporter. Drosophila S2 Gal4-VP16 UAS-luciferase, luminescence, 20 h. 310,000 tested, 3.5% active. Potency, µM (doses to about 53.6 µM), usual class: inhibitors. AID 2546;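 also: Gal4-VP16 expression switched on by copper sulfate through the metallothionein promoter; nearly all actives have a fitted effect of over 50% in size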
IL-1B inflam inh: inhibitors of inflammasome signaling (IL-1 beta secretion); AID 743279; 360,000 tested, 4.7% active; activity change, % at 57.5 µM; THP-1 LPS/ATP IL-1B secretion, AlphaLISA, 16 h; stronger effect = lower value; in the data active = activity change below about -50%; inconclusive = mostly about -30% to -49%
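THP-1 cells pretreated 1 hr with compounds (up to 57.5 uM final), then stimulated with LPS (250 ng/mL final) plus ATP (1.25 mM final); secreted IL-1B measured by AlphaLISA after 16 hr, decreased signal indicating inhibition.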
RORgamma inh: blocks mouse ROR gamma transcriptional activity. P51450. Potency, µM (highest dose often 53.6 µM), actives largely listed as inhibitors. Drosophila S2 Gal4-RORgamma UAS-luciferase reporter, 20 h. 310,000 tested, 5.4% active; also: nearly all actives have a fitted effect of over 60% in size
Target sequence (P51450 whole entry, looked up, the tested form may be a part): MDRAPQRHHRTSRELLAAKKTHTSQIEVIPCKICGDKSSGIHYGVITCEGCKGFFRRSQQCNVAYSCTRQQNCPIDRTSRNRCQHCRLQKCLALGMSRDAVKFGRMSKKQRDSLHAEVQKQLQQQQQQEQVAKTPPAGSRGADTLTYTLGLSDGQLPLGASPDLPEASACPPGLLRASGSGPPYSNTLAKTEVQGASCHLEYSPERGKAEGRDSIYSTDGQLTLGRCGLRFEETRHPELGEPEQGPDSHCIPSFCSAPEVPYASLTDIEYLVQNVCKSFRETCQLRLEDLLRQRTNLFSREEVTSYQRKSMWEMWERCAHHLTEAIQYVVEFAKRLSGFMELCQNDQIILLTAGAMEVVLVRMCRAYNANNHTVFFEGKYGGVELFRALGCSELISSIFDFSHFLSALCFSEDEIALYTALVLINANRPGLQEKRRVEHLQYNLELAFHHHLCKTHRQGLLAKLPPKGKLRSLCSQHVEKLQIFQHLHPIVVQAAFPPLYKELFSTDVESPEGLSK
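A Gal4/UAS one-hybrid system in insect cells: metallothionein-promoter Gal4–ROR gamma fusion plus Photinus luciferase reporter. Copper sulfate 700 uM final, 20 hr ambient incubation, luminescent detection after 10 min with reagent.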
MCF10A rereplic: induces DNA re-replication in MCF 10a normal breast cells; AID 624296; 350,000 tested, 2.9% active; Potency, µM (highest dose often 46.1 µM), usual class: activators; MCF 10A DNA re-replication, Hoechst nuclear intensity, 48 h; also: nearly all actives have a fitted effect of over 50% in size
SW480 rerep: inducers of DNA re-replication in SW480 colon cancer cells | SW480 DNA re-replication, Hoechst DNA content imaging, 48 h | 340,000 tested, 1.8% active | Potency, µM (top dose mostly 46.1 µM), hits mostly activators; also: nearly all actives have a fitted effect of over 55% in size
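Image-based read-out: total Hoechst fluorescence of nuclei (405 nm excitation, 500-530 nm emission), with hits raising the fraction of high-intensity nuclei. SW480 colon cells incubated 48 hr with compounds at 37 C.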
A number is an active result; 0 = inactive; ? = inconclusive; - = no result shown; ! = not confirmed by another sample; [ ] = dose if it differs, or a comment. Unless noted, calls follow the shape of the dose curve; as a rule, active = well fitted curve in the direction sought with a large enough effect; inconclusive = small, poorly fitted or top-dose-only effect, or another doubt; inactive = no such curve, though single readings can be large; an effect the other way counts as inactive or inconclusive.

SMILES | Gal4-VP16 FLuc | IL-1B inflam inh | RORgamma inh | MCF10A rereplic | SW480 rerep
COC(=O)N/N=C/c1cn(CCCOc2ccccc2)c2ccccc12 | 0 | 0 | 0 | ? | ?
COc1cc2ccccc2cc1C(=O)N1CC(C)CC(C)C1 (stereo not given) | 0 | 0 | 0 | ? | 0
COc1ccc([C@H]2CC(=O)C=C(c3ccc(C(F)(F)F)c(C(F)(F)F)c3)C2)cc1OC | - | -78 | - | 0 | 0[9.22 µM]
CC1C(=O)C(C)C(c2ccc(Br)cc2)NC1c1ccc(Br)cc1 (stereo not given) | 0 | 0 | 0 | 23µM | ?
CCSc1nnc(NC(=O)C2Cc3ccccc3CN2C(=O)c2ccco2)s1 (stereo not given) | ? | 0 | 10µM | ? | 0
COc1ccc2c(c1)C(C)(Cc1ccc(C(=O)c3ccccc3)cc1)C(=O)N2 (stereo not given) | - | 0 | - | - | -
O=C/C(=C\Nc1ccc(S(=O)(=O)CCO)cc1)c1nc2cc(Cl)ccc2o1 | 0 | 0 | 8.91µM | 23.1µM | ?
Cn1c(=O)cc2c3c(c(N4CCCCC4)ccc31)C(=O)c1ccccc1-2 | 0 | 0 | 0 | 0 | ?
Cc1ccc(C(=O)CSc2ccc(-c3cccnc3)nn2)cc1 | 2.5µM | 0 | 112µM | 0 | 0
CCOC(=O)C1(C)CCN1C(=O)c1cc(-c2ccc(Cl)cc2)oc1C (stereo not given) | - | -103 | - | - | -
CC(C)(C)c1ccc(C(=O)Nc2ccc(S(N)(=O)=O)cc2)cc1 | 0 | -76 | 0 | ? | ?
CCOC(=O)c1cc(-c2ccc(OC)cc2)nc2c1c(C)nn2CCC(N)=S | ? | ? | 4.47µM | ? | ?
Cc1cccc(N=C2C(=O)Nc3c(Cl)cccc32)c1 | 0 | 0 | 0 | 0 | 0
N=c1c(C(=O)NCCN2CCOCC2)cc2c(=O)n3ccccc3nc2n1CCCN1CCOCC1 | 0 | 0 | 0 | 0.18µM | 0.65µM
CC(C)(C)c1n[nH]c2c1CCCC2 | 0 | 0 | 11µM | 0 | 0
COc1cccc(-c2cccc(NC(=O)C3CCN(Cc4ccc(C)o4)CC3)c2)c1 | 0 | 0 | 0 | 0 | 0
COC(=O)c1cccc(Cn2c(Cl)c(/C=N/NC(=O)c3ccco3)sc2=O)c1 | 0 | ? | ? | ? | ?
CCNC(=S)NNC(=O)c1csc(CC)c1 | 0 | 0 | 4.47µM | 0 | 0
COc1ccc(C2=CC(c3cc(OC)c(OC)c(OC)c3)NC(=S)N2)cc1 (stereo not given) | ? | 0 | 12.6µM | ? | 18.4µM
CN(C)CCCOc1c2ccccc2n(Cc2ccccc2)[n+]1[O-] | 0 | - | 0 | - | -
CCOc1ccc(CCN2C(=O)C(=O)N([C@@H](CC(C)C)CN3CCC[C@@H]3CN3C(=O)C(=O)NC[C@@H]3CC(C)C)C[C@@H]2Cc2ccccc2)cc1 | - | 0 | - | - | -
CSCC[C@H](NC(=O)[C@H](CCCNC(=N)N)NC(=O)[C@H](Cc1ccc(O)cc1)NC(=O)[C@@H]1CCCN1C(=O)CNC(=O)[C@H](CCC(=O)O)NC(=O)[C@H](CC(=O)O)NC(=O)[C@H](CCCCN)NC(=O)[C@H](CCCCN)NC(=O)[C@H](CCC(=O)O)NC(=O)[C@H](C)N)C(=O)N[C@@H](CCC(=O)O)C(=O)N[C@@H](Cc1cnc[nH]1)C(=O)N[C@@H](Cc1ccccc1)C(=O)N[C@@H](CCCNC(=N)N)C(=O)N[C@@H](Cc1c[nH]c2ccccc12)C(=O)NCC(=O)N[C@@H](CO)C(=O)N1CCC[C@H]1C(=O)N1CCC[C@H]1C(=O)N[C@@H](CCCCN)C(=O)N[C@@H](CC(=O)O)C(=O)O | 0 | - | 0 | - | -
CN1CCN(c2nc(Nc3ccc(F)cc3)nc(Nc3ccc(F)cc3)n2)CC1 | 0 | -56 | 0 | ? | ?
COc1ccc(C=NNC(=O)CCCC(=O)NN=Cc2ccc(OC)c(OC)c2)cc1OC | - | 0 | - | 0 | 0
CCC1(CC)NC(=O)N(CC(=O)OCc2nc3cc(C(=O)OC)ccc3c(=O)[nH]2)C1=O | - | 0 | - | 0 | 0
SMILES | Gal4-VP16 FLuc | IL-1B inflam inh | RORgamma inh | MCF10A rereplic | SW480 rerep
CS(=O)(=O)N1CCCC(C(=O)NC2CCCCCCC2)C1 (stereo not given) | 0 | 0 | 0 | 23.1µM | 0
CC1=C(C(=O)N(C(C)C)C(C)C)CC(CC(=O)NCc2ccco2)C(=O)N1Cc1ccc(C(C)(C)C)cc1 (stereo not given) | - | 0 | - | - | -
CN1CCN(c2ccc(CNC(=O)c3ccc(-c4ccc(F)c(F)c4)c4ccoc34)cc2)CC1 | - | 0 | - | - | -
CCCS(=O)(=O)Nc1ccc(Nc2c3ccccc3nc3ccccc23)c(OC)c1 | - | -93.8 | - | 0 | 7.31µM
Cc1ccc(C(=O)N2CCOCC2)cc1S(=O)(=O)N1CCCCC1 | 0 | 0 | 0 | 0 | 0
Cc1ccc(C(=O)C2=C(O)C(=O)N(CC3CCCO3)C2c2ccccc2F)o1 (stereo not given) | 0 | 0 | 0 | 0 | 0
CCCCOc1ccc(-c2csc(N)n2)cc1[N+](=O)[O-] | ? | -50 | 0[10 µM] | 0 | 0
CN(Cc1ccccc1)C(c1ccnc2ccccc12)c1nnnn1-c1ccc2c(c1)OCCO2 (stereo not given) | - | 0 | - | - | -
COc1ccc(/C=C(/NC(=O)c2ccc(OC)cc2)C(=O)NCCc2c[nH]c3ccccc23)cc1 | 0 | 0 | 0 | ? | 0
CN(C)C(=O)c1ccc(Nc2nnc(-c3ccc(O)cc3)c3ccccc23)cc1 | 0 | -54.9 | 0 | 0 | 0
COc1ccc(S(=O)(=O)N2CCOCC2)c(Cl)c1Cl | 0 | 0 | ? | 7.31µM | 0
O=S(=O)(c1ccccc1)N1CCC2(CCN(Cc3ccncc3)CC2)CC1 | 0 | - | 0 | - | -
COc1cc(C(C)=O)ccc1OCC(=O)N1CCCC1c1ccc2c(c1)OCCCO2 (stereo not given) | - | 0 | - | - | -
CCC(c1nc2ccccc2[nH]1)n1c(=O)c(-c2cccnc2)nc2ccccc21 (stereo not given) | - | 0 | - | - | -
CN(C)C(=O)c1ccc(NC(=O)c2ccccc2SCC(=O)N2CCCC2)cc1 | - | 0 | - | 0 | 0
CC(=O)N1CCOC12CCN(Cc1ccccc1)CC2 | - | 0 | - | - | -
O=C(Nc1ccc(F)c(Cl)c1)C1CCCCC1 | - | 0 | - | 0 | 0
COc1ccc2cc(CN(CC3CCCO3)C(=S)Nc3ccccc3)c(=O)[nH]c2c1 (stereo not given) | 0 | ? | 0 | 13µM | 16.4µM
COCCNc1nc(-c2ccccc2CN(C)C)nc2ccccc12 | 0 | - | 0 | - | -
CC(C)CCNC(=O)CN(Cc1ccc(F)cc1)C(=O)CCC(=O)Nc1ccccn1 | 0 | 0 | 0 | 0 | 0
CN(Cc1cc(Cl)cc(Cl)c1O)Cc1c(O)ccc2ccccc12 | - | -96 | - | 23µM | ?
O=S(=O)(Nc1ccc(Cl)cc1NS(=O)(=O)c1ccccc1)c1ccccc1 | - | 0 | - | ? | ?
Clc1ccc(/C=C/c2ncc3ccccn23)cc1 | 0 | ? | 0 | 18µM | 23µM
Cc1ccc(-c2ccc(/C=N/NC(=O)c3ccccc3O)o2)cc1 | 0.16µM | - | 0.71µM | - | -
Cc1nc2sccn2c(=O)c1S(=O)(=O)N1CCN(c2cccc(Cl)c2)CC1 | 0 | 0 | 0 | 0 | 0
SMILES | Gal4-VP16 FLuc | IL-1B inflam inh | RORgamma inh | MCF10A rereplic | SW480 rerep
CCCCC(CC)C(=O)Oc1ccc(O)c(C(C)(C)C)c1 (stereo not given) | 0[10 µM] | -96 | 0 | 4.1µM | 0
CC(C)CCn1c(N)c(S(=O)(=O)c2cccs2)c2nc3ccccc3nc21 | ? | -88 | 0 | 0 | ?
COc1ccccc1N(C)S(=O)(=O)c1ccc(C(=O)NCC2CCCCC2)cc1 | - | 0 | - | 0 | 0
Cc1ccc2oc(-c3ccc(C)c(NC(=O)Cc4cccs4)c3)nc2c1 | 0 | 0 | 0 | 0 | 0
c1cnc2ccc(-n3ccnc3)cc2c1 | - | 0 | - | - | -
O=C(O)c1cc(O)c2c(c1)C(=O)c1cc(O)cc(O)c1C2=O | ? | 0 | 6.3µM! | 0 | 0
NC1=NC(=Nc2ccc(Cl)cc2)c2ccccc21 | ? | 0 | 0 | ? | 0
NC(=S)NN=Cc1nccc2ccccc12 | - | 0 | - | ? | 2.9µM
